Some test systems named below: K-562 leukemia; MALME-3M melanoma; MDA-MB-231 breast; RXF 393 renal; SF-268 CNS; SF-295 CNS; UACC-257 melanoma; M14 melanoma; HCT-15 colon; HT29 colon; SNB-75 CNS; SNB-19 CNS; U251 CNS; PC-3 prostate; SK-MEL-5 melanoma; UACC-62 melanoma; LOX IMVI melanoma; SK-MEL-28 melanoma; SK-MEL-2 melanoma; SF-539 CNS.
What all share (test): NCI-60 one-dose screen, 48 h (100 = growth as untreated, 0 = no growth, -100 = all killed)
What all share (conditions): 10 µM unless noted

The panel holds about 83,000 compounds, 20% with a hit somewhere; the sample as a whole holds those more often.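 Single-dose data. Exposure time 48 hours. Values below 10 considered active.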 Unmarked numbers belong to inactive results. The source made the active and inactive calls.

For the compound `CSc1nc2c(c(=O)[nH]1)C(c1ccc(Cl)cc1)C1=C(N2)/C(=C/c2ccc(Cl)cc2)CNC1` (stereo unspecified), the growth with K-562 leukemia was 8.37% (active); in the assay with MALME-3M melanoma, 91.9%; with MDA-MB-231 breast, 40.4%; in the assay on RXF 393 renal, 52.3%; with SF-268 CNS, 10.1%; in the assay on SF-295 CNS, 69.3%. Also, the growth was 81.9% in the assay on UACC-257 melanoma; 64.1% in the assay on M14 melanoma; 13.5% in the assay with HCT-15 colon; -36.6% (active) in the assay on HT29 colon; 51.9% in the assay on SNB-75 CNS; 46.8% in the assay on SNB-19 CNS. The growth was -16.1% (active) in the assay with U251 CNS; 42% with PC-3 prostate; 77.1% in the assay on SK-MEL-5 melanoma; 89.2% with UACC-62 melanoma; -61.3% (active) with LOX IMVI melanoma; 87.9% in the assay on SK-MEL-28 melanoma. The growth with SK-MEL-2 melanoma is 78.4%.
In the case of `O=C(CSc1nnc(Nc2ccccc2)s1)NCCc1ccc(F)cc1`, the growth in the assay on K-562 leukemia is 107%; with MALME-3M melanoma it was 97.4%; in the assay with MDA-MB-231 breast, 91.5%; in the assay on RXF 393 renal, 113%; in the assay with SF-268 CNS, 109%; with SF-295 CNS, 102%. Further, the growth is 96.4% with SF-539 CNS; 103% in the assay on M14 melanoma; 120% with HCT-15 colon; 105% with HT29 colon; 119% in the assay on SNB-75 CNS; 100% in the assay on SNB-19 CNS. For the same compound, the growth with U251 CNS is 105%; in the assay with SK-MEL-5 melanoma, 97.2%; in the assay with UACC-62 melanoma it was 90%; in the assay on LOX IMVI melanoma, 99.8%; with SK-MEL-28 melanoma it was 134%; in the assay on SK-MEL-2 melanoma, 66.2%.
For `CCC(=O)Nc1ccccc1C#C/C=C\C#Cc1ccccc1C(F)(F)F`, the growth was 43.4% in the assay on K-562 leukemia; 54.4% in the assay with MALME-3M melanoma; 55.6% with MDA-MB-231 breast; 42.8% in the assay with RXF 393 renal; 67.8% with SF-268 CNS; 28.8% in the assay on SF-295 CNS. Also, the growth in the assay on SF-539 CNS was 55%; with M14 melanoma, 40.5%; in the assay on HCT-15 colon, 56.3%; in the assay on HT29 colon, 47.9%; in the assay on SNB-75 CNS, 32.3%; in the assay on SNB-19 CNS it was 66.4%. Also, the growth in the assay on U251 CNS was 34.9%; in the assay with SK-MEL-5 melanoma it was 60.2%; with UACC-62 melanoma, 38.2%; in the assay with LOX IMVI melanoma, 56.1%; with SK-MEL-28 melanoma it was 83.8%; with SK-MEL-2 melanoma, 12.4%.
On to `Fc1ccc(-c2nc(Nc3ccc(-c4nc5ccccc5[nH]4)cc3)nc(N3CCOCC3)n2)cc1`, for which the growth with K-562 leukemia is -100% (active); in the assay with MALME-3M melanoma it was -73.4% (active); in the assay with MDA-MB-231 breast, -76.7% (active); in the assay with RXF 393 renal it was -91.1% (active); in the assay with SF-268 CNS, -82.7% (active); in the assay with SF-295 CNS, -94.4% (active). Moreover, the growth in the assay on SF-539 CNS was -92.7% (active); in the assay with M14 melanoma, -82.6% (active); with HCT-15 colon, -92.6% (active); with HT29 colon it was -78.6% (active); in the assay with SNB-75 CNS it was -92.6% (active); with SNB-19 CNS it was -81.2% (active). For the same compound, the growth is -93% (active) in the assay on U251 CNS; -93.5% (active) in the assay with PC-3 prostate; -97.6% (active) in the assay on SK-MEL-5 melanoma; -93% (active) in the assay on LOX IMVI melanoma; -84.7% (active) in the assay with SK-MEL-28 melanoma; -71.3% (active) with SK-MEL-2 melanoma.
Turning to `COC(=O)[C@]12CC[C@@H](C)[C@H](C)[C@@H]1C1=CC[C@@H]3[C@@]4(C)C[C@@H](OC(=O)c5ccco5)[C@H](O)[C@@](C)(CO)[C@@H]4[C@H](O)C[C@@]3(C)[C@]1(C)CC2`, the growth is -100% (active) with K-562 leukemia; -73.4% (active) with MALME-3M melanoma; -65.7% (active) in the assay with MDA-MB-231 breast; -79% (active) in the assay with RXF 393 renal; -79.6% (active) in the assay on SF-268 CNS; -98.3% (active) in the assay with SF-295 CNS. Further, the growth in the assay with SF-539 CNS was -90.1% (active); in the assay with M14 melanoma, -59.5% (active); with HCT-15 colon, -95.7% (active); in the assay with HT29 colon it was -92.8% (active); with SNB-75 CNS it was -84.4% (active); with SNB-19 CNS, -71% (active). The growth in the assay on U251 CNS is -85.2% (active); in the assay on PC-3 prostate, -100% (active); in the assay on SK-MEL-5 melanoma it was -99.9% (active); with LOX IMVI melanoma, -99.4% (active); in the assay on SK-MEL-28 melanoma, -84.6% (active); in the assay with SK-MEL-2 melanoma, -77.7% (active).
`S=C1SCN(Cc2ccccc2)CN1Cc1ccco1`: the growth with K-562 leukemia was 11.6%; with MALME-3M melanoma it was 94%; with MDA-MB-231 breast, 91.3%; in the assay with RXF 393 renal it was 101%; in the assay on SF-268 CNS, 94.2%; in the assay on SF-539 CNS, 65.8%. Besides, the growth in the assay on UACC-257 melanoma was 72.4%; in the assay on M14 melanoma, 87.1%; in the assay on HCT-15 colon, 41.7%; in the assay with HT29 colon, 27.4%; in the assay on SNB-75 CNS, 92.1%; in the assay on SNB-19 CNS, 101%. In addition, the growth in the assay with U251 CNS was 97.3%; in the assay with PC-3 prostate, 90.3%; in the assay with SK-MEL-5 melanoma, 87.3%; with UACC-62 melanoma it was 91.6%; in the assay with LOX IMVI melanoma, 81.6%; in the assay with SK-MEL-28 melanoma, 105%. Besides, the growth with SK-MEL-2 melanoma is 81.1%.
`Cc1cc(CC(=O)O)n(C)c1C(=O)c1ccc(Cl)cc1`: the growth was 103% in the assay on K-562 leukemia; 102% in the assay with MALME-3M melanoma; 109% in the assay on MDA-MB-231 breast; 117% in the assay with RXF 393 renal; 114% with SF-268 CNS; 93.1% in the assay on SF-295 CNS. Also, the growth with UACC-257 melanoma is 104%; in the assay with M14 melanoma it was 106%; with HCT-15 colon, 103%; in the assay on HT29 colon it was 109%; in the assay with SNB-75 CNS, 121%; in the assay with SNB-19 CNS it was 108%. Further, the growth with U251 CNS was 99.5%; in the assay on PC-3 prostate it was 99.5%; with SK-MEL-5 melanoma, 98.7%; in the assay on LOX IMVI melanoma it was 97.9%; in the assay on SK-MEL-28 melanoma, 122%; with SK-MEL-2 melanoma, 115%.
As for `Nc1ccc(S(=O)(=O)Nc2ncccn2)cc1`, the growth with K-562 leukemia is 104%; in the assay on MALME-3M melanoma it was 118%; with MDA-MB-231 breast, 98.6%; in the assay on RXF 393 renal it was 118%; in the assay with SF-268 CNS, 108%; in the assay with SF-295 CNS, 104%. The growth is 105% in the assay on UACC-257 melanoma; 115% with M14 melanoma; 99.1% in the assay on HCT-15 colon; 105% with HT29 colon; 102% with SNB-75 CNS; 105% in the assay with SNB-19 CNS. In addition, the growth in the assay on U251 CNS is 106%; in the assay on PC-3 prostate, 97.7%; in the assay with SK-MEL-5 melanoma, 108%; in the assay with LOX IMVI melanoma it was 102%; with SK-MEL-28 melanoma, 118%; in the assay on SK-MEL-2 melanoma, 106%.
